# Laboratory results: PubChem BioAssay (NCATS)
# Unmarked numbers belong to inactive results. Inconclusive results are not listed. Entries that show only a call come without a potency. Activity calls are given as the source filed them. The call rests on the fitted dose curve; in most records, active means well fitted curve in the direction sought with a large enough effect; inconclusive means small, poorly fitted or top-dose-only effect, or another doubt; inactive means no such curve, though single readings can be large; an effect the other way counts as inactive or inconclusive. *1 amine or outer side, *2 acyl side, *3 side chain or, on linkers, in order; H or OH if unused. Where a SMILES comes first, the peptide text is derived from it. Bridges are numbered along the chain shown (N, C = ends). [ ]: non-standard residue; d: D form. The star is where a group is joined. ξ: configuration not given here. X10 = NC1=NCCC(C(N[*:1])C(=O)[*:2])N1; ΔAla(3-NHCONH2) = NC(=O)NC=C(N)C(=O)O; ξβ3hOrn = NCCCC(N)CC(=O)*; Dap = NC[CH](N)C(=O)O
# Key:
# [1] = molecular target: Metallo-beta-lactamase type 2 (Klebsiella pneumoniae) (UniProt C7C422); assay: qHTS to identify inhibitors of the New Delhi Metallo-beta-lactamase (NDM): assay validation screen against the NCATS LOPAC Collection (AID 1794843);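 further: nitrocefin turnover by NDM-1 measured as 485 nm absorbance at plateau; series mostly up to about 38 µM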
# Chain of Metallo-beta-lactamase type 2 (Klebsiella pneumoniae) (C7C422 whole entry, looked up): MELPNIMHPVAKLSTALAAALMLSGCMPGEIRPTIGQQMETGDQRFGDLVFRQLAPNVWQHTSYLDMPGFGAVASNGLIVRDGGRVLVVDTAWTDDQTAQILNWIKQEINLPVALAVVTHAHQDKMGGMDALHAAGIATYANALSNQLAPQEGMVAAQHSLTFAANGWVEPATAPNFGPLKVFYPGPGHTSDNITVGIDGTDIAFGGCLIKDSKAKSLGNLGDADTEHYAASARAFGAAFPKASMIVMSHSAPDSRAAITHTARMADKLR
# In short: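 NDM-1 at 2 nM final in 50 mM HEPES pH 7.0, 1 uM ZnSO4, 0.01% Tween20, preincubated with LOPAC compounds pinned in DMSO; 50 uM nitrocefin (stock) added. Hydrolysis read as absorbance at 485 nm in the plateau phase.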
# [2] = molecular target: Glutathione peroxidase 1 (Homo sapiens) (UniProt P07203); assay: Primary qHTS Assay for Inhibitors of Recombinant Selenoprotein Glutathione Peroxidase 1 (GPX1) (AID 1845191); further: nearly all actives have a fitted effect of over 65% in size; further: potency means the concentration at half of the fitted maximal effect
# Chain of Glutathione peroxidase 1 (Homo sapiens) (P07203 whole entry, looked up): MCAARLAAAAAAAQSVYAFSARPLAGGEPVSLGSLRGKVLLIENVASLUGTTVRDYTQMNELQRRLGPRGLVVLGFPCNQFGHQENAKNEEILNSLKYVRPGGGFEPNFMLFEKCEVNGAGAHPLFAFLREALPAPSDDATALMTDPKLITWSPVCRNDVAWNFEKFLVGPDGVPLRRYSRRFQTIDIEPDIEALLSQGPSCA
# In short: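 GPX1 10 nM, GR 100 nM, GSH 1 mM, NADPH 0.5 mM, CHP 0.5 mM (final). 30-min cpd preincubation, RT. Ex340/Em450 read t=0, t=15 min.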
# [3] = molecular target: Phospholipid hydroperoxide glutathione peroxidase GPX4 (Homo sapiens) (UniProt P36969); assay: Primary qHTS Assay for Inhibitors of Recombinant Selenoprotein Glutathione Peroxidase 4 (GPX4) (AID 1845192); further: nearly all actives have a fitted effect of over 65% in size; on activity change, negative = inhibition: series mostly up to about 50 µM
# Chain of Phospholipid hydroperoxide glutathione peroxidase GPX4 (Homo sapiens) (P36969 whole entry, looked up): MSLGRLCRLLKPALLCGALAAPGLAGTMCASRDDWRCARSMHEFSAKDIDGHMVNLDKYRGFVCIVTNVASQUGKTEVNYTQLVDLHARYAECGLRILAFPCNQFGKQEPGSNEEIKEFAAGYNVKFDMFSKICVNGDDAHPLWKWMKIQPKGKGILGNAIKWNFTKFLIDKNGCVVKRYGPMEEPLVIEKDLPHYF
# In short: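 qHTS, GR-coupled: GPX4 200 nM + cpd 30 min RT → GSH 1 mM, NADPH 0.5 mM, GR 100 nM → CHP 0.5 mM start; fluor 340/450 at t0 and t15 min; no-enzyme wells as control.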
# [4] = molecular target: Luciferin 4-monooxygenase (Photinus pyralis) (UniProt P08659); assay: Primary firefly luciferase (FLuc) qHTS assay for identification of artifact compounds. (AID 1845220); further: nearly all actives have a fitted effect of over 60% in size; on activity change, negative = inhibition: series mostly up to about 54 µM
# In short: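 Reaction readout was CCD-imaged luminescence, taken 5 min after adding 10 nM purified firefly enzyme to compound-treated wells holding 10 uM luciferin and ATP in pH 7.6 buffer.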
# [5] = Primary fluorescence-based thiol-reactive (MSTI) qHTS assay for identification of artifact compounds. (AID 1845221); further: nearly all actives have a fitted effect of over 65% in size; further: potency means the concentration at half of the fitted maximal effect
# In short: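 Curve-fitted percent inhibition (4-parameter Hill) derived from fluorescence, Ex 525/Em 598 nm, scaled with Acetyl-MSTI and MSTI; 1 h incubation at room temperature.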
# [6] = system: Nanoluciferase (engineered Oplophorus gracilirostris luciferase); assay: Primary Nanoluciferase (NLuc) qHTS assay for identification of artifact compounds. (AID 1845222); further: potency means the concentration at half of the fitted maximal effect;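 on activity, negative = inhibition: NLuc secreted into diluted conditioned medium of S16 cells; series mostly up to about 54 µM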
# In short: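 Concentration-response data were obtained by luminescence after 5 min with Nano-Glo substrate at 1:100. The enzyme was diluted S16 NLuc-expressing cell medium, preincubated with compound for 15 min at RT. Curves were fitted with a 4-parameter Hill model.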
# [7] = Primary redox qHTS assay for identification of artifact compounds. (AID 1845223)
# In short: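 Redox-cycling detection via DTT (250 uM final) oxidation coupled to Amplex Red (25 uM)/HRP (250 mU/mL) in HBSS. 15 min preincubation plus 30 min after DTT, room temperature. Ex/Em 525/598 nm; 4-parameter Hill fit against DMSO and 10 uM DA3003.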
smiles,measurement,setting,value
CC(C)N(CCC(=O)c1ccc2ccccc2c1)Cc1ccccc1,outcome,[1],inactive
same,Potency,[2],inactive
same,Potency,[3],inactive
same,Potency,[4],inactive
same,Potency,[5],inactive
same,Potency,[6],1.2 µM (active)
same,outcome,[7],inactive
COC(=O)C1=CO[C@@H](O)[C@@H]2C(CO)=CC[C@H]12,outcome,[1],inactive
same,Potency,[2],inactive
same,Potency,[3],inactive
same,Potency,[4],inactive
same,Potency,[5],13.4 µM (active)
same,outcome,[7],inactive
CO[C@@]1(NC(=O)CSC[C@@H](N)C(=O)O)C(=O)N2C(C(=O)O)=C(CSc3nnnn3C)CS[C@@H]21,Potency,[2],22.7 µM (active)
N[C@@H](Cn1ccc(=O)c(O)c1)C(=O)O,outcome,[1],inactive
same,Potency,[2],inactive
same,Potency,[3],inactive
same,"activity change, negative = inhibition",[4],-9.21% [at 6.45 µM]
same,"activity, negative = inhibition",[6],-6.53% [at 6.45 µM]
same,redox activity (% of DA3003),[7],-4.94% [at 6.41 µM]
O=C(O)c1ccccc1Nc1cc(Cl)ccc1C(=O)O,Potency,[2],inactive
NC(N)=NCCCCN=C(N)N,outcome,[1],inactive
same,Potency,[2],inactive
same,Potency,[3],inactive
COc1cccc2c1[C@@H]1CN(CCCCn3c(=O)[nH]c4c(sc5ncc(-c6ccccc6)nc54)c3=O)C[C@@H]1CO2,outcome,[1],inactive
same,Potency,[2],inactive
same,Potency,[3],inactive
COC(=O)[C@H]1[C@H]2C[C@@H]3c4[nH]c5cc(OC)ccc5c4CCN3C[C@H]2C[C@@H](OC(=O)/C=C/c2ccc(O)c(OC)c2)[C@@H]1OC,Potency,[2],inactive
O=[N+]([O-])c1ccc(O)c2ncccc12,Potency,[2],inactive
same,Potency,[3],inactive
CCC(C(=O)OCCN1CCOC(c2ccccc2)C1C)c1ccccc1 (stereo not given),Potency,[2],inactive
same,Potency,[3],inactive
C/C(=N/NC(=O)c1ccncc1)C(=O)O,Potency,[2],inactive
same,Potency,[3],inactive
CCC(=O)O[C@]1(C(=O)COC)[C@@H](C)C[C@H]2[C@@H]3CCC4=CC(=O)C=C[C@]4(C)C3(F)[C@@H](O)C[C@@]21C (stereo not given in full),Potency,[2],inactive
same,Potency,[3],inactive
CCOc1c(N2CCOCC2)cnn(C)c1=O,Potency,[2],inactive
same,Potency,[3],inactive
CC(C)C[C@@H]1[C@H](c2ccccc2)OC(=O)N1CCCN1CCCCCC1,Potency,[2],inactive
same,Potency,[3],inactive
Cc1ccc(C(=O)C(=O)O)cc1C,Potency,[2],inactive
same,Potency,[3],inactive
CCCCC(O)/C=C(C)/C=C/C=C/C(=O)N1CCCC1=O (stereo not given),Potency,[2],inactive
same,Potency,[3],inactive
COC(=O)c1cc(Cl)ccc1NS(=O)(=O)C(F)(F)F,Potency,[2],inactive
same,Potency,[3],inactive
CC(=O)[C@@]1(O)CC[C@H]2[C@@H]3C[C@H](C)C4=CC(=O)CC[C@]4(C)[C@H]3CC[C@@]21C,Potency,[2],inactive
same,Potency,[3],inactive
O=C(CS(=O)Cc1ccco1)NC/C=C\COc1cc(CN2CCCCC2)ccn1 (stereo not given),Potency,[2],18 µM (active)
same,Potency,[3],inactive
O=C(CCCCC(=O)Nc1c(I)cc(I)c(C(=O)O)c1I)Nc1c(I)cc(I)c(C(=O)O)c1I,Potency,[2],inactive
same,Potency,[3],inactive
CC(C)C(=O)OCc1cccc(OC(=O)[C@@H]2N3C(=O)[C@@H](NC(=O)Cc4ccccc4)[C@H]3SC2(C)C)c1,Potency,[2],inactive
Cc1ccc(O)cc1,Potency,[2],inactive
same,Potency,[3],inactive
Cc1cccc(N(C)C(=S)Oc2ccc3c(c2)C2CCC3C2)c1 (stereo not given),Potency,[2],inactive
same,Potency,[3],inactive
CCC(=O)O[C@H]1[C@H](O[C@@H]2[C@@H](C)[C@H](O[C@H]3C[C@@](C)(OC)[C@@H](O)[C@H](C)O3)[C@@H](C)C(=O)O[C@H](CC)[C@@](C)(O)[C@H](O)[C@@H](C)C(=O)[C@H](C)C[C@@]2(C)O)O[C@H](C)C[C@@H]1N(C)C,Potency,[2],inactive
same,Potency,[3],inactive
CCOC(=O)NNc1nncc2ccccc12,Potency,[2],inactive
same,Potency,[3],inactive
CCn1ccc(NS(=O)(=O)c2ccc(N)cc2)nc1=O,Potency,[2],inactive
same,Potency,[3],inactive
CC1(C)O[C@@H]2C[C@H]3[C@@H]4C[C@H](F)C5=CC(=O)C=C[C@]5(C)[C@@]4(F)[C@@H](O)C[C@]3(C)[C@]2(C(=O)CO)O1,Potency,[2],inactive
same,Potency,[3],inactive
CCCCCN(CCCOC)C(=O)C(CCC(=O)O)NC(=O)c1ccc(Cl)c(Cl)c1 (stereo not given),Potency,[2],inactive
same,Potency,[3],inactive
C1N2CN3CN1CN(C2)C3,Potency,[2],inactive
same,Potency,[3],inactive
Cc1ccc(Cl)c(OCC(O)CNC(C)(C)C)c1 (stereo not given),Potency,[2],inactive
same,Potency,[3],inactive
CCOC(=O)c1cc(=O)c2c(OCC(COc3cccc4oc(C(=O)OCC)cc(=O)c34)OC(=O)[C@@H](N)CCCCN)cccc2o1,Potency,[2],inactive
same,Potency,[3],inactive
CCOC(=O)C1=C(C)NC(C)=C(C(=O)OCC)C1c1ccccc1/C=C/C(=O)OC(C)(C)C,Potency,[2],inactive
same,Potency,[3],inactive
Cc1ccccc1N1CCN(CCc2nnc3n2CCCC3)CC1,Potency,[2],inactive
same,Potency,[3],inactive
Cc1nc(C2CCCCC2)c(-c2ccc(S(N)(=O)=O)c(F)c2)o1,Potency,[2],inactive
same,Potency,[3],inactive
CNC(=O)c1c(I)c(NC(C)=O)c(I)c(C(=O)O)c1I,Potency,[2],inactive
same,Potency,[3],inactive
CC(C)=CCNc1ncnc2c1ncn2[C@@H]1O[C@H](CO)[C@@H](O)[C@H]1O,Potency,[2],inactive
CC(=O)N(CC(=O)N(C)C)c1ccccc1,Potency,[2],inactive
same,Potency,[3],inactive
O=C(O)/C=C(\CC(=O)O)C(=O)O,Potency,[2],inactive
same,Potency,[3],inactive
CCC(CN)=C(c1ccccc1)c1ccccc1,Potency,[2],inactive
same,Potency,[3],inactive
Oc1ccc(CCNCCCCCCNCCc2ccccc2)cc1O,Potency,[2],inactive
O=C(O)[C@@H](O)[C@H](O)[C@H](O)[C@@H](O)C(=O)O,Potency,[2],inactive
same,Potency,[3],inactive
CC(Oc1c(Cl)cccc1Cl)C1=NCCN1 (stereo not given),Potency,[2],inactive
same,Potency,[3],inactive
NCCCC(N)CC(=O)NCC1NC(=O)C(CO)NC(=O)C(N)CNC(=O)C(C2CCN=C(N)N2)NC(=O)C(=CNC(N)=O)NC1=O (stereo not drawn) (H-[Dap]S[Dap](ξβ3hOrn)[ΔAla(3-NHCONH2)][X10]; lactam 1-C; configuration not given here),outcome,[2],inactive [at 0.4 µM]
same,"activity change, negative = inhibition",[3],3.67% [at 0.409 µM]
CC(=O)CC/C=C(\C)CC/C=C(\C)CC/C=C(\C)CCC=C(C)C,Potency,[2],inactive
same,Potency,[3],inactive
COC(=O)CCCCC(CCSS/C(CCO)=C(\C)N(C=O)Cc1cnc(C)nc1N)SC(C)=O (stereo not given),Potency,[2],inactive
same,Potency,[3],inactive
CCCCN(CCN(CCCC)C(=O)N1CCOCC1)C(=O)N1CCOCC1,Potency,[2],inactive
same,Potency,[3],inactive
NC(=O)C1(N2CCCCC2)CCN(CCCN2c3ccccc3CCc3ccc(Cl)cc32)CC1,Potency,[2],inactive
same,Potency,[3],inactive
CN1CCCN(C(c2ccccc2)c2ccc(Cl)cc2)CC1 (stereo not given),Potency,[2],inactive
same,Potency,[3],inactive
